Bioassay records from PubChem BioAssay.
TLR9-MyD88 inh – TLR9-MyD88 interaction inhibition; Q9NR96+Q99836; CHO BLA complementation TLR9-MyD88, CCF4 FRET ratio; inhibition, % at 4.98 µM; actives 0.21% (n = 340,000);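 active means inhibition above the mean over all tested compounds plus 3 SD, cut at about 21% in these data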
NOD2 RIPK2 PPI – NOD2-RIPK2 protein interaction inhibition; O43353; CHO BLA complementation NOD2-RIPK2, CCF4 ratio; inhibition, % at 4.98 µM; actives 0.38% (n = 360,000); in the data active means inhibition above about 21%
TLR4 MyD88 comp – inhibitors of human TLR4-MyD88 binding; O00206+Q99836; HeLa CL3-4 TLR4/MyD88 BLA complementation, FRET ratio; inhibition, % at 8.4 µM; actives 0.18% (n = 200,000); AID 861; in the data active means inhibition above about 25%
Myeloid diff MLP – compounds promoting myeloid differentiation. AID 624256. actives 1% (n = 360,000). ER-HoxA9 myeloid progenitors, lysozyme-GFP differentiation, flow cytometry. calls only at 10 µM;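 active means normalized GFP-positive differentiation at or above the plate's own cutoff, the solvent-only control mean plus 3 SD; inconclusive means no clear call, values can overlap the other calls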;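 further: cells exposed to compound for four days before flow analysis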
TLR9-MyD88 cf – TLR9-MyD88 interaction inhibition, confirmation. shares compounds with TLR9-MyD88 inh. CHO TLR9/MyD88 BLA complementation, CCF4 FRET ratio. inhibition, % at 4.98 µM. actives 51% (n = 680). AID 540250;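 active means mean inhibition across three repeats above about 21% taken from the earlier screen, limit read from the data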;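 further: blue over green emission ratio reports constitutive TLR9 MyD88 association via BLA complementation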
BLA counter-1 – counter-screen for TLR9-MyD88 inhibitors: non-selective beta-lactamase inhibitors | shares compounds with TLR9-MyD88 inh | CHO-BLA cells, CCF4 FRET ratio, BLA reporter | inhibition, % at 4.98 µM | actives 7% (n = 680) | AID 540251;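 active means mean inhibition above a 50% cutoff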;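 further: counterscreen of TLR9-MyD88 hits on CMV-driven BLA in CHO-K1 cells; higher means less blue over green ratio so more BLA blockade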
TLR9 CHO cytotox – CHO cell toxicity counter-screen for TLR9-MyD88 inhibitors | shares compounds with TLR9-MyD88 inh | TLR9-MyD88 CHO cells cytotoxicity, luminescence | inhibition, % at 4.98 µM | actives 39% (n = 680) | AID 588336; in the data active means inhibition above about 11%
NOD2-RIPK2 conf – NOD2-RIPK2 interaction inhibition confirmed; actives 70% (n = 1,200); inhibition, % at 4.98 µM; shares compounds with NOD2 RIPK2 PPI; AID 624370; CHO cells, NOD2-RIPK2 BLA complementation, CCF4 FRET;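 active means mean inhibition across replicates above a set limit taken from the earlier primary screen, cut at about 21% in these data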
BLA counter-2 – counter-screen for NOD2-RIPK2 interaction inhibitors: BLA reporter; actives 57% (n = 1,200); shares compounds with NOD2 RIPK2 PPI; inhibition, % at 4.98 µM; CHO BLA reporter, CCF4 FRET ratio, counterscreen;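 active means mean inhibition above the low-control mean inhibition plus three low-control SD, cut at about 11% in these data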
Hits are given with their value; – = inactive; ? = inconclusive; · = no result shown; + = active, no number. A selection: hits, their analogues and other compounds. The true share with any hit is near 1.5%.

SMILES	TLR9-MyD88 inh	NOD2 RIPK2 PPI	TLR4 MyD88 comp	Myeloid diff MLP	TLR9-MyD88 cf	BLA counter-1	TLR9 CHO cytotox	NOD2-RIPK2 conf	BLA counter-2
CCS(=O)(=O)c1ncc(Cl)c(C(=O)Nc2ccc(S(=O)(=O)N(C)c3ccccc3)cc2)n1	55	99	·	?	54	50	100	96	54
O=c1c(O)c(-c2cccs2)oc2ccccc12	20.9	29.5	–	–	–	–	–	41.0	38.4
N#CC(C#N)=C1C=CC=CN1/C(=C\c1ccco1)C(=O)c1ccccc1	23	80	–	?	29	–	98	93	17
Cc1ccccc1CNC(=O)c1ccc2nc([C@@H]3O[C@H](CO)[C@H](O)[C@H](O)[C@H]3O)[nH]c2c1	·	–	·	–	·	·	·	·	·
COc1ccc(C(C)(NC(C)=O)c2nc(-c3cc(F)cc(F)c3)cs2)cc1 (stereo not given)	·	–	·	–	·	·	·	·	·
Cc1cccc(C)c1NC(=O)C1(C)CN(S(C)(=O)=O)CC(=O)N1CCc1c[nH]c2ccccc12 (stereo not given)	·	–	·	–	·	·	·	·	·
COc1cccc(OCCSc2nnc3sc4ccccc4n23)c1	–	–	–	–	·	·	·	·	·
CCN(c1ccccc1)S(=O)(=O)c1ccc(NC(=O)c2nc(S(C)(=O)=O)ncc2Cl)cc1	61	97	·	?	59	–	100	98	49
O=C(CSc1nc2ccccc2c(=O)n1Cc1ccco1)c1ccccc1	–	–	–	–	·	·	·	·	·
Cc1nnc(Sc2cc(NCCCO)c([N+](=O)[O-])c3nonc23)s1	36	41	–	–	64	–	99	60	18
CCOC(=O)C1=C[C@@H](C2CCCCC2)N(S(=O)(=O)c2ccc([N+](=O)[O-])cc2)[C@H]1c1ccccc1	·	–	·	–	·	·	·	·	·
CCC(=O)OCCNc1cc(Sc2nc3ccccc3s2)c2nonc2c1[N+](=O)[O-]	39	49	–	?	61	–	98	75	14
CN(C)S(=O)(=O)Oc1ccsc1C(=O)Nc1ccccc1Cl	–	–	–	–	·	·	·	·	·
Cc1ccccc1NC(=O)c1nc(S(C)(=O)=O)ncc1Cl	38	30	·	?	37	–	87	60	29
NC(=O)/C(=N\OC(=O)c1ccco1)c1nc(-c2ccc(Br)cc2)cs1	36.5	21.4	–	–	–	–	–	43.3	21.7
COc1ccc(C(=O)c2sc3nc(C)cc(-c4cccs4)c3c2N)cc1OC	41.0	61.3	–	–	24.8	–	–	50.0	60.3
CCCCNC(=O)COC(=O)c1c2c(nc3ccccc13)/C(=C\c1cccs1)CC2	45.2	55.4	·	–	46.6	55.7	–	66.4	76.5
CCc1ccc(Nc2n[n+](-c3ccccc3)c(-c3c(Cl)cccc3Cl)s2)cc1	79.8	68.2	·	?	43.4	–	28.7	75.0	62.6
N#CC(C#N)=C1C=CC=CN1/C(=C\c1ccco1)C(=O)c1ccc(Br)cc1	42	91	–	?	46	–	98	93	18
COc1ccc(C2C(C(=O)c3ccco3)=C(O)C(=O)N2CCOCCO)cc1OC (stereo not given)	–	–	–	–	·	·	·	·	·
O=[N+]([O-])c1c(Nc2cccc(O)c2)cc(Cl)c2nonc12	46	98	·	?	61	–	98	108	29
CCCCNS(=O)(=O)c1cccc(NC(=O)[C@@H]2O[C@H](CO)[C@H](O)[C@H](O)[C@H]2O)c1	·	–	·	–	·	·	·	·	·
COc1ccccc1Cc1c(-c2ccco2)nc2ccc(Br)cn12	·	–	·	–	·	·	·	·	·
COc1ccc(-c2nn(-c3ccccc3)cc2/C=C2/SC(=S)N(Cc3ccco3)C2=O)c(C)c1	–	–	–	–	·	·	·	·	·
CCOC(=O)c1nc(S(C)(=O)=O)ncc1Cl	34	22	–	–	37	–	43	56	25
CCC(C)n1c(SCC(=O)NC2CC2)nc2ccccc2c1=O (stereo not given)	–	–	·	–	·	·	·	·	·
CC(C)(C)c1cc(C2=CSC3=NCCN23)cc(C(C)(C)C)c1O	20.9	23.9	·	–	–	–	–	32.9	16.6
O=C(Nc1ccc(OC(F)(F)F)cc1)c1[nH]ncc1[N+](=O)[O-]	24.5	25.1	–	–	–	–	–	–	–
